TROY signal inh = TROY signaling inhibition. Q293 LMP1-TROYcd NF-kB luciferase reporter, 4 h. inhibition, % at 10 µM. 360,000 tested, 0.98% active. AID 1347056;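 active = compounds whose plate-normalised and pattern-corrected inhibition of the luciferase reporter signal at the single screening dose is 50% or more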
HSP90 inh = blocks HSP90-mediated luciferase refolding in reticulocyte lysate; 290,000 tested, 0.91% active; Rabbit reticulocyte lysate, luciferase refolding luminescence, 3 h; AID 1789; inhibition, % at 5.6 µM;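 active = inhibition above the screen-wide mean plus 3 SD, computed separately per campaign, cut at about 16% in these data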;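 also: inhibitors lower the luminescence because luciferase stays unfolded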
TWEAK-Fn14 inh = blocks TWEAK-Fn14 interaction in a reporter cell assay; TWEAK-stimulated Fn14 reporter cells, luciferase luminescence, 8 h; inhibition, % at 10 µM; 360,000 tested, 2% active; AID 1159606; in the data active = inhibition above about 50%
LGR2 inh = blocks bursicon-induced cAMP signaling via Drosophila LGR2 | HEK293 LGR2, CRE-luciferase, bursicon-stimulated, 4 h | inhibition, % at 9.99 µM | 380,000 tested, 0.35% active | AID 720647;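 active = drop in luminescence signal, shown as inhibition above about 50% in the replicate tests, limit read from the data, passing the limit was not always enough; inconclusive = probably only some replicates passing the limit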;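 also: agonist challenge used bursicon conditioned medium at about half maximal strength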
A number is an active result. Sampled rows, rich in hits. Any-hit rate of the full collection: about 2.2%.

For O=C(NCc1cccnc1)/C(=C/c1ccc(-c2cccc(Cl)c2)o1)S(=O)(=O)c1ccccc1 the results were TROY signal inh inactive, HSP90 inh inactive, TWEAK-Fn14 inh 58 and LGR2 inh inactive.
O=c1[nH]c2cc([N+](=O)[O-])ccc2c2ccccc12 was read as TROY signal inh inactive, TWEAK-Fn14 inh inactive and LGR2 inh inactive.
Screening CCn1c(C)nc2cc(C(=O)NNC(=S)Nc3ccc(Cl)cc3)ccc21 returned TROY signal inh inactive, HSP90 inh inactive, TWEAK-Fn14 inh inactive and LGR2 inh inactive.
Screening O=C1/C(=C\c2ccccc2)CN(C(=O)CCN2CCCCC2)C/C1=C/c1ccccc1 returned TROY signal inh 69, TWEAK-Fn14 inh 106 and LGR2 inh 104.
Screening O=C1/C(=C/c2ccncc2)CCC/C1=C\c1ccncc1 returned TROY signal inh 82, HSP90 inh inactive, TWEAK-Fn14 inh 103 and LGR2 inh 95.
C[C@H]1CN([C@@H](C)CO)C(=O)c2cccc(N(C)C)c2O[C@@H]1CN(C)Cc1ccc(-c2ccccc2)cc1 was read as LGR2 inh inactive.
For CC(C)(C)OC(=O)NCc1ccc(CNC(=O)c2[nH]cnc2C(=O)NC2CCN(C(=O)OC(C)(C)C)CC2)cc1 the results were TROY signal inh inactive and TWEAK-Fn14 inh 57.
COc1ccc(-c2cc3nc(NCc4ccc(NC(C)=O)cc4)n(C)c(=O)c3s2)cc1OC was read as TROY signal inh inactive, TWEAK-Fn14 inh inactive and LGR2 inh inactive.
For CNC[C@@H]1OCCCC[C@H](C)Oc2ccc(NC(=O)c3ccncc3)cc2C(=O)N([C@H](C)CO)C[C@@H]1C the results were LGR2 inh inactive.
`Cc1ccc(NC(=O)N2CCc3ccccc32)cc1` gave TROY signal inh inactive, HSP90 inh inactive and TWEAK-Fn14 inh 65.3.
`CC(C)Oc1ccc2c(=O)c(-c3ccccc3)coc2c1` gave TROY signal inh inactive, HSP90 inh inactive and TWEAK-Fn14 inh inactive.
Cc1cccc(C(=O)OCC(=O)Nc2c(C)nn(-c3ccccc3)c2C)c1O was read as TROY signal inh inactive, TWEAK-Fn14 inh inactive and LGR2 inh inactive.
For O=[N+]([O-])c1ccc(Sc2cccc3cccnc23)c([N+](=O)[O-])c1 the results were TROY signal inh inactive, HSP90 inh inactive, TWEAK-Fn14 inh 64 and LGR2 inh inactive.
NS(=O)(=O)c1ccc(CCNc2nn3c(-c4cccc(OC(F)(F)F)c4)cnc3s2)cc1 was read as TROY signal inh 72.0, TWEAK-Fn14 inh 93.9 and LGR2 inh inactive.
C[C@@H]1CN([C@H](C)CO)C(=O)c2cc(NC(=O)CCCN(C)C)ccc2O[C@@H](C)CCCCO[C@H]1CN(C)C(=O)Nc1cccc2ccccc12 was read as LGR2 inh inactive.
`C[C@@H]1CN([C@@H](C)CO)C(=O)c2cc(NC(=O)NC3CCCCC3)ccc2O[C@@H](C)CCCCO[C@H]1CN(C)S(=O)(=O)c1cn(C)cn1` gave LGR2 inh inactive.
`O=C(O)c1ccc(N2C(=O)CSC2=S)cc1` gave TROY signal inh inactive, TWEAK-Fn14 inh 68 and LGR2 inh inactive.
`CC(=O)N(C)C1=C(N2CCOCC2)C(=O)c2ccccc2C1=O` gave TROY signal inh inactive, HSP90 inh inactive and TWEAK-Fn14 inh 74.
Screening COc1ccc(NC(=O)Nc2ccc3c(c2)CC(=O)N([C@H](C)CO)C[C@@H](C)[C@@H](CN(C)S(C)(=O)=O)O3)cc1 returned LGR2 inh inactive.
`CC(C)C(=O)NC(c1ccc(Cl)cc1Cl)c1ccc2cccnc2c1O` (stereo not drawn) gave TROY signal inh inactive, HSP90 inh inactive, TWEAK-Fn14 inh 102.5 and LGR2 inh inactive.
Screening O=C(Nc1ccc(N2CCCCC2)cc1)c1cncc(Br)c1 returned TROY signal inh inactive, HSP90 inh inactive and TWEAK-Fn14 inh inactive.
For N#C[C@@H]1[C@@H](c2ccc(C#Cc3cccc(F)c3)cc2)[C@H](CO)N1C(=O)C1CC1 the results were LGR2 inh inactive.
Screening COc1ccc(C=CC(=O)c2ccc3cc(OC)c(OC)cc3c2)cc1OC returned TROY signal inh inactive, TWEAK-Fn14 inh 67 and LGR2 inh inactive.
